Experimental data from the supplement of paper PMC10338343.
± gives the standard deviation.

Test system: MILI (PIWIL2) piRISC loaded with L1MC piRNA (26 nt)
Assay: pre-steady-state target cleavage rate (min^-1); guide: L1MC piRNA 5'p-UAACUAAAUACUAUGCAAGCUGUAGG; MIWI and MILI are mouse PIWI proteins and EfPiwi is from a freshwater sponge; tags in brackets are library labels; higher = faster piRNA-guided slicing of the target
In short: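 Using HEPES–potassium acetate buffer at 33 °C, 1 nM active affinity-purified piRISC with a single synthetic guide was mixed with 0.1 nM transcribed, DNA-blocked target RNA library for 0–8 or 0–960 min, with or without 500 nM GTSF1 partner protein. Uncleaved targets were sequenced and normalised to depth and to weakly complementary targets, and three trials were pooled with k3 capped at 0.0001 min^-1. A burst-and-steady-state fit gave the pre-steady-state cleavage rate.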

[1] = auxiliary factor: 500 nM mouse GTSF1
[2] = auxiliary factor: none (no GTSF1)

Sequence	pre-steady-state target cleavage rate [1]	pre-steady-state target cleavage rate [2]
UCCUGGAUCAGCUUGCAUAGUAUUUAGUUC [g2:g22:cont:t1C]	0.235 ± 0.016	0.00817 ± 0.0026
UCCUGGAUGACCUUGCAUAGUAUUAAGUUA	0.141 ± 0.022	0.00338 ± 0.0027
UCCUGGUACAGGUUGCAUAGUAUAUAGUUA	0.42 ± 0.089	0.00855 ± 0.0029
UCCUGGUACAGCUUGCAUAGUUAAUAGUUA	0.0312 ± 0.01	0.00424 ± 0.0026
UCCUGGAUGUCGAUGCAUAGUAUUUGGUUA	0.0838 ± 0.016	0.00614 ± 0.0029
UCCUGGAUCAGCUUGCAUAGUAUUUAAGUUA	0.251 ± 0.025	0.0108 ± 0.0029
UCCUGGAUGUCCUUGCAUAGUAAUAAGUUA	0.0367 ± 0.013	0.00284 ± 0.0025
UCCUGCUACAGCUACGAUAGUAUUUAGUUA	0.243 ± 0.02	0.00263 ± 0.0024
UCCUGGAUGUGCAUGCAUAGUAUAUAGUUA	0.19 ± 0.029	0.00367 ± 0.0031
UCCUGGAUGUCGAACCAAAGUAUUUUGUUA	< 0.0001	< 0.0001
UCCUGGUACACGUUGCAUAGUAUUUAGUUA	0.19 ± 0.045	0.0113 ± 0.0051
UCCUGGAUGUCGAUGCAUAGUAUCUUAGUUA	0.0692 ± 0.013	0.00487 ± 0.0024
UCCUGGAUGUCGAACCAUAGUAUAUAGUAA	< 0.0001	< 0.0001
UCCUGGUAGUGCUUGCAUAGUAUUUAGUAA	0.191 ± 0.032	0.00505 ± 0.0031
UCCUGGAUCAGCUUGCUUAGUAUUUACUUA	0.203 ± 0.025	0.00642 ± 0.0022
UCCUGGAUGUCCUUGCAUAGAUAUUUAGUUA	0.00754 ± 0.004	0.00426 ± 0.0023
UCCUGGUACAGCUUGCAAUCUAUUUAGUUA	0.0377 ± 0.013	0.00455 ± 0.0036
UCCUGGUUCAGCUUGCAUACUAUUUAGUUA	0.0631 ± 0.011	0.00505 ± 0.0024
UCCUGGUACUGCUUGCAUAGUUUUUAGUUA	0.0403 ± 0.012	0.00996 ± 0.0046
UCCUGGAUGUCGAUCGCAUAGUAUUUAGUUA	0.0384 ± 0.0094	0.00367 ± 0.0026

Sequence	pre-steady-state target cleavage rate [1]	pre-steady-state target cleavage rate [2]
UCCUGGAUGUCGUUGCUUAGUAUUUUGUUA	0.0541 ± 0.016	0.00381 ± 0.0029
UCCUGGAUGUCGUUGCUUAGUAUUUAGUUA	0.0857 ± 0.011	0.00861 ± 0.002
UCCUGGUACAGCUUGCAUAGUUUUUAGUUA	0.0505 ± 0.013	0.00579 ± 0.0038
UCCUGCUAGAGCUUGCAUAGUAUUUACUUA	0.175 ± 0.042	0.00284 ± 0.0026
UCCUGGAUGUCCAAGCAUAGUAUUUAGUAA	0.0187 ± 0.0069	0.00309 ± 0.0027
UCCUGGAUGUCGAUGGCAUAGUAUUUAGUUA	0.0677 ± 0.014	0.00792 ± 0.003
UCCUGGAUGUCGUUGCAUAGUAUAUUAGUUA	0.121 ± 0.023	0.00754 ± 0.0028
UCCUGGUACAGCUUGGAUAGUAUUAAGUUA	0.174 ± 0.038	0.00474 ± 0.0033
UCCUGGAACAGCUUGCAUAGAUUUUAGUUA	0.0289 ± 0.0057	0.003 ± 0.0026
UCCUGGUACAGCUUGCAUAGGUAUUUAGUUA	0.0078 ± 0.0065	0.00574 ± 0.0037
UCCUGGAUGUCGUUGCAUAGUAUUUAGUCA	0.146 ± 0.024	0.00639 ± 0.002
UCCUGGUACAGCUUGCAUAGUAUUUAAGUUA	0.22 ± 0.041	0.0123 ± 0.0043
UCCUGGUACAGCUUGCAUAUAUUUAGUUA	0.035 ± 0.011	0.00493 ± 0.0024
UCCUGGAUGUCGAUGCAUAGUAUUUUAGUUA	0.0747 ± 0.0088	0.00647 ± 0.0026
UCCUGGAUCAGCAUGCAUAGUAUUUACUUA	0.126 ± 0.016	0.00358 ± 0.0024
UCCUGGAUGUCGUUGCUUAGUAUAUAGUUA	0.0611 ± 0.014	0.0122 ± 0.0029
UCCUCCUACAGCUUGCUAGUAUUUAGUUA	0.037 ± 0.013	0.00462 ± 0.0021
UCCUGCUACAGGUUGCAAAGUAUUUAGUUA	0.143 ± 0.013	0.00965 ± 0.0025
UCCUGGAUGAGCUUGCAUAGUAUUUAUGUUA	0.102 ± 0.021	0.00381 ± 0.0034
UCCUGGAUGUCCUUGCAUAGUAAAUAGUUA	0.034 ± 0.0081	0.00497 ± 0.0022

Sequence	pre-steady-state target cleavage rate [1]	pre-steady-state target cleavage rate [2]
UCCUGGAUGAGCUUGCUAGUAUUUAGUUA	0.00709 ± 0.0035	0.00421 ± 0.0027
UCCUGGAUGUCGUUACAUAGUAUUUAGUUA	0.105 ± 0.011	0.00442 ± 0.0022
UCCUGGAACAGCUUGCAUAGUUAUUUAGUUA	0.0126 ± 0.0059	0.00339 ± 0.0029
UCCUGGAUGAGGUUGCAUAGUAUUUUGUUA	0.0801 ± 0.024	0.00402 ± 0.0029
UCCUGGUACACCUUGCAUAGUUUUUAGUUA	0.0288 ± 0.011	0.00381 ± 0.0034
UCCUGGAUGUGCUUGCUUAGUUUUUAGUUA	0.011 ± 0.0063	0.00656 ± 0.0028
UCCUGGAUGUCGUUGCAUAGUAUUAUAGUUA	0.173 ± 0.03	0.00429 ± 0.0034
UCCUGGAUGAGCUACCAUAGUAUUUAGUUA	0.101 ± 0.018	0.00301 ± 0.0025
UCCUGGAUGACCUUGCAUACUAUUUAGUUA	0.062 ± 0.019	0.00358 ± 0.0034
UCCUGGAACAGCUACCAUAGUAUUUAGUAA	0.23 ± 0.028	0.00298 ± 0.0029
UCCUGGAUGUCGAAGCAUAGUACUUUAGUUA	0.00532 ± 0.0027	0.00317 ± 0.002
UCCUGGAUCAGCUUGGUUAGUAUUUAGUAA	0.256 ± 0.031	0.00444 ± 0.0025
UCCUGGAUGUCGUUGCAUAAUAUUUAGUUA	0.0662 ± 0.017	0.00621 ± 0.0023
UCCUGGAUGUCCUUGCAAAGUAUUUAGUUA	0.0392 ± 0.0098	0.00687 ± 0.002
UCCUCCUACAGCUUGAUAGUAUUUAGUUA	0.147 ± 0.014	0.00404 ± 0.0022
UCCUGGAUGUCCUUGCAUAGUAUUUAGUGA	0.0966 ± 0.018	0.00382 ± 0.0024
UCCUGGAUCAGCUUGCAAUGUAUUUAGUAA	0.0826 ± 0.014	0.00611 ± 0.0022
UCCUGGAUCAGCUAGCAUAGUAUUUAGUAA	0.219 ± 0.012	0.00665 ± 0.0023
UCCUGGAUGAGGUUGCAUAGUAUAUAGUUA	0.163 ± 0.04	0.00623 ± 0.0021
UCCUGGAUGUCGAAGCAUAGUAUUUAAGUUA	0.064 ± 0.0095	0.00425 ± 0.0022
